27 molecules from PubChem BioAssay (EPA / NIEHS) can be followed below.

Where “and” joins values, the source holds several entries; their conditions need not be identical. Equal values may be shown once. The source holds several records for some structures; these can differ, active in one and inactive in another. Calls of active or inactive are those of the source. The calls were made as follows: active = hit-call score of the fitted dose curve at least 0.9, where 1 is the maximum; inactive = score below 0.9.

The assay is described as follows: CCTE_Mundy_HCI_Cortical_Synap_Neur_Matur_NeuriteLength: CCTE's Synaptogenesis and Neurite Maturation Assay in rat cortical cells for Neurite Length, Mundy Lab (AID 2284214). As for the experimental part:
CCTE_Mundy_HCI_Cortical_Synap&Neurite_Matur is a multiplexed, cell-based-readout assay that uses rat primary cortical cells with measurements taken at 288.33 hours after chemical dosing in a microplate: 96-well plate.CCTE_Mundy_HCI_Cortical_Synap_Neur_Matur_NeuriteLength is one of eight components of the CCTE_Mundy_HCI_Cortical_Synap&Neurite_Matur assay. It measures synaptogenesis and neurite maturation related to neurite length using High Content Imaging of fluorescently labelled markers.[…] Using a type of morphology reporter, loss -of-signal activity can be used to understand developmental effects.
Cells are plated onto 96 well plates and allowed 2 hr for attachment to the substrate. At days in vitro (DIV) 5, Cytosine Arabinoside (AraC) is added to arrest glial cell growth. Chemicals are dosed and a media change is performed at DIV 7 of differentiation and is continued through DIV 12 when the experiment is terminated. Cells are fixed with […] and Hoechst Dye. Cells are stained using Millipore Mouse anti-MAP2MAB3418 (1:800) and Millipore Rabbit anti-Synaptophysinsc-1750 (1:250) primary antibodies and Alexa Fluor-488 goat anti-mouse and AlexaFluor-546 goat anti-rabbit secondary antibodies to label neuronal cell nuclei, synapses and neurites. A Cellomics ArrayScan VTi HCS Reader is used for automated image acquisition and analysis of neurite outgrowth.
Regarding `CCOP(=S)(OCC)Oc1cc(C)nc(C(C)C)n1`, the AC50 was 50 µM (active).

`CSC1=N[C@@](C)(c2ccccc2)C(=O)N1Nc1ccccc1`: the molecule was classed as inactive.

With `CCOP(=O)(NC(C)C)Oc1ccc(SC)c(C)c1` (stereo not drawn), the molecule was classed as inactive.

`CCOP(=O)(SC(C)CC)N1CCSC1=O` (stereo not drawn): the molecule was classed as inactive.

Turning to `CC(C)N(C(=O)SCC(Cl)=C(Cl)Cl)C(C)C`, the half-maximal activity concentration (AC50) was 15 µM (active).

As to `CC1=NNC(=O)N(/N=C/c2cccnc2)C1`, the molecule was classed as inactive.

With `CC[C@H](C)[C@H]1O[C@]2(C=C[C@@H]1C)C[C@@H]1C[C@@H](C/C=C(\C)[C@@H](O[C@H]3C[C@H](OC)[C@@H](O[C@H]4C[C@H](OC)[C@@H](NC)[C@H](C)O4)[C@H](C)O3)[C@@H](C)/C=C/C=C3\CO[C@@H]4[C@H](O)C(C)=C[C@@H](C(=O)O1)[C@]34O)O2`, the AC50 was 387 nM (active) and 828 nM (active).

Turning to `CC(=NC#N)N(C)Cc1ccc(Cl)nc1`, the call was inactive.

In the case of `CCOP(=S)(Oc1cnc(C(C)(C)C)nc1)OC(C)C` (stereo not drawn), the AC50 was 20.1 µM (active) and the molecule was classed as inactive.

For `CCCSP(=O)(OCC)Oc1ccc(Br)cc1Cl` (stereo not drawn), the outcome was inactive.

For `CCOC(=O)CC(SP(=O)(OC)OC)C(=O)OCC` (stereo not drawn), the outcome was inactive.

Take `COP(=O)(OC)OC(Br)C(Cl)(Cl)Br` (stereo not drawn): the AC50 was 32.5 µM (active) and 41.6 µM (active).

In the case of `CN(C)[C@@H]1C(=O)C(C(N)=O)=C(O)[C@@]2(O)C(=O)C3=C(O)c4c(O)cccc4[C@@](C)(O)[C@H]3[C@H](O)[C@@H]12`, the AC50 is 60.9 µM (active).

In the case of `COP(=O)(NC(C)=O)SC` (stereo not drawn), the result was inactive.

For `CCOP(=S)(OCC)SCCSCC`, the outcome was inactive.

As to `CCOP(=S)(OCC)Oc1ccc([N+](=O)[O-])cc1`, the AC50 was 15 µM (active).

Turning to `COP(=O)(OC)C(O)C(Cl)(Cl)Cl` (stereo not drawn), the AC50 was 36.9 µM (active).

As to `CCOP(=S)(OCC)Oc1ccc2c(C)c(Cl)c(=O)oc2c1`, the concentration at half-maximal activity (AC50) was 50 µM (active).

As for `CON=C(C(=O)OC)c1ccccc1CON=C(C)c1cccc(C(F)(F)F)c1`, the AC50 is 0.954 µM (active).

As for `CCOP(=S)(OCC)OC(Cl)C(Cl)(Cl)Cl` (stereo not drawn), the AC50 is 85.1 µM (active) and 12.1 µM (active).

Turning to `C[N+]1(C)CCCCC1`, the call was inactive.

With `S=C1NCCN1`, the molecule was classed as inactive.

In the case of `CCCSP(=O)(OCC)SCCC`, the result was inactive.

With `CCCCSP(=O)(SCCCC)SCCCC`, the AC50 was 50 µM (active) and 14.2 µM (active).

For the molecule `CN1COCN(Cc2cnc(Cl)s2)C1=N[N+](=O)[O-]`, the result was inactive.

As for `O=[N+]([O-])c1cc(C(F)(F)F)c(Cl)c([N+](=O)[O-])c1Nc1ncc(C(F)(F)F)cc1Cl`, the AC50 is 0.924 µM (active).

With `CCOP(=O)(OCC)Oc1cc(C)nc(C(C)C)n1`, the call was inactive.
